Where “and” joins values, the source holds several entries; their conditions need not be identical. Equal values may be shown once. More than one record can exist for a structure, and the calls need not agree. Calls of active or inactive are those of the source. The calls were made as follows: active = hit-call score of the fitted dose curve at least 0.9, where 1 is the maximum; inactive = score below 0.9.
Key:
[1] = BSK_CASM3C_SRB: Viability Assessment in the BioMAP Diversity Plus: CASM3C Assay (AID 2283050); conditions: primary human coronary artery smooth muscle cells;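 also: total protein by SRB staining as cytotoxicity measure in parallel cultures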
[2] = read-out: Thrombomodulin, THBD (gene 7056); assay: BSK_CASM3C_Thrombomodulin: BioMAP Diversity Plus: CASM3C Assay for Thrombomodulin Biomarker Activity (AID 2283051); conditions: primary human coronary artery smooth muscle cells; actives raise or lower the signal;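 also: thrombomodulin protein level measured by ELISA 24 h after dosing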
[3] = read-out: Tissue Factor, F3 (gene 2152); assay: BSK_CASM3C_TissueFactor: BioMAP Diversity Plus: CASM3C Assay for Tissue Factor Biomarker Activity (AID 2283052); conditions: primary human coronary artery smooth muscle cells; actives raise or lower the signal;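 also: cell surface tissue factor protein level read by ELISA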
[4] = read-out: Interferon-gamma inducible Protein 10 (IP10), CXCL10 (gene 3627); assay: BSK_hDFCGF_IP10: BioMAP Diversity Plus: hDFCGF Assay for Interferon-gamma inducible Protein 10 (IP10) Biomarker Activity (AID 2283053); conditions: primary human foreskin fibroblasts; actives raise or lower the signal
Method in brief: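 IP-10 levels, quantified by ELISA, are taken from human foreskin fibroblast cultures 24 h after chemical treatment, with DMSO serving as negative control and baseline for bidirectional analysis.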

[5] = read-out: Urokinase-type plasminogen activator receptor (uPAR), PLAUR (gene 5329); assay: BSK_CASM3C_uPAR: BioMAP Diversity Plus: CASM3C Assay for Urokinase-type plasminogen activator receptor (uPAR) Biomarker Activity (AID 2283054); conditions: primary human coronary artery smooth muscle cells; actives raise or lower the signal;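 also: cell-surface uPAR protein level quantified by ELISA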
[6] = read-out: Vascular cell adhesion molecule 1 (VCAM1), VCAM1 (gene 7412); assay: BSK_CASM3C_VCAM1: BioMAP Diversity Plus: CASM3C Assay for Vascular cell adhesion molecule 1 (VCAM1) Biomarker Activity (AID 2283055); conditions: primary human coronary artery smooth muscle cells; actives raise or lower the signal;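 also: VCAM-1 protein level quantified by ELISA on the cells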
[7] = read-out: Epidermal growth factor receptor (EGFR), EGFR (gene 1956); assay: BSK_hDFCGF_EGFR: BioMAP Diversity Plus: hDFCGF Assay for Epidermal growth factor receptor (EGFR) Biomarker Activity (AID 2283057); conditions: primary human foreskin fibroblasts; actives raise or lower the signal
Method in brief: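 Measured by ELISA: EGFR levels on primary human foreskin fibroblasts 24 h after chemical treatment, analysed relative to DMSO with bidirectional fitting.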

[8] = read-out: Interleukin-8 (IL8), CXCL8 (gene 3576); assay: BSK_hDFCGF_IL8: BioMAP Diversity Plus: hDFCGF Assay for Interleukin-8 (IL8) Biomarker Activity (AID 2283058); conditions: primary human foreskin fibroblasts; actives raise or lower the signal
Method in brief: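 Fibroblast monolayers (human foreskin, hDFCGF) received test chemical for 24 h before ELISA detection of IL-8; either increases or decreases relative to DMSO count as activity.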

[9] = BSK_hDFCGF_Proliferation: Cell Proliferation Assessment in the BioMAP Diversity Plus: hDFCGF Assay (AID 2283059); conditions: primary human foreskin fibroblasts;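 also: curves fitted for both rise and fall of signal versus DMSO baseline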
Method in brief: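 This proliferation readout used SRB total-protein staining of human foreskin fibroblasts […], normalized to DMSO with bidirectional curve fitting.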

[10] = read-out: Macrophage colony-stimulating factor (MCSF), CSF1 (gene 1435); assay: BSK_hDFCGF_MCSF: BioMAP Diversity Plus: hDFCGF Assay for Macrophage colony-stimulating factor (MCSF) Biomarker Activity (AID 2283060); conditions: primary human foreskin fibroblasts; actives raise or lower the signal
Method in brief: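 fibroblasts (human foreskin, primary), 24 h post-dose; M-CSF by ELISA; bidirectional fit, DMSO = baseline.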

[11] = BSK_hDFCGF_SRB: Viability Assessment in the BioMAP Diversity Plus: hDFCGF Assay (AID 2283061); conditions: primary human foreskin fibroblasts;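 also: cells exposed to compound for 24 h before the read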
Method in brief: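 SRB-based viability read on primary human skin fibroblasts at 24 h: TCA fixation, 0.1% dye, 560 nm. Gain or loss of signal is fitted against the DMSO negative control.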

[12] = read-out: TIMP metallopeptidase inhibitor 1 (TIMP1), TIMP1 (gene 7076); assay: BSK_hDFCGF_TIMP1: BioMAP Diversity Plus: hDFCGF Assay for TIMP metallopeptidase inhibitor 1 (TIMP1) Biomarker Activity (AID 2283062); conditions: primary human foreskin fibroblasts; actives raise or lower the signal
Method in brief: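 Bidirectional curve fitting against DMSO baseline yielded this endpoint, based on ELISA detection of TIMP-1 in primary human foreskin fibroblasts exposed to compound for 24 h.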

[13] = read-out: Monokine induced gamma interferon (MIG), CXCL9 (gene 4283); assay: BSK_hDFCGF_MIG: BioMAP Diversity Plus: hDFCGF Assay for Monokine induced gamma interferon (MIG) Biomarker Activity (AID 2283063); conditions: primary human foreskin fibroblasts; actives raise or lower the signal
Method in brief: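 Endpoint derived by bidirectional fitting relative to DMSO; MIG quantified via ELISA in primary human foreskin fibroblasts harvested 24 h after dosing.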

[14] = read-out: Matrix Metallopeptidase 1 (MMP1), MMP1 (gene 4312); assay: BSK_hDFCGF_MMP1: BioMAP Diversity Plus: hDFCGF Assay for Matrix Metallopeptidase 1 (MMP1) Biomarker Activity (AID 2283064); conditions: primary human foreskin fibroblasts; actives raise or lower the signal
Method in brief: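 Primary human foreskin fibroblasts exposed to chemicals for 24 h; MMP1 measured by ELISA. Cytotoxicity tracked by SRB staining in parallel cultures; bidirectional fit relative to DMSO.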

[15] = read-out: Vascular cell adhesion molecule 1 (VCAM1), VCAM1 (gene 7412); assay: BSK_hDFCGF_VCAM1: BioMAP Diversity Plus: hDFCGF Assay for Vascular cell adhesion molecule 1 (VCAM1) Biomarker Activity (AID 2283065); conditions: primary human foreskin fibroblasts; actives raise or lower the signal;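 as to AC50: VCAM-1 protein level quantified by ELISA after 24 h chemical exposure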
Method in brief: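 Measured after 24 h chemical treatment of primary human skin fibroblasts, VCAM-1 was detected by ELISA and concentration-response analysed in both directions versus DMSO vehicle.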

[16] = read-out: Plasminogen activator inhibitor-1 (PAI1), SERPINE1 (gene 5054); assay: BSK_hDFCGF_PAI1: BioMAP Diversity Plus: hDFCGF Assay for Plasminogen activator inhibitor-1 (PAI1) Biomarker Activity (AID 2283066); conditions: primary human foreskin fibroblasts; actives raise or lower the signal
Method in brief: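 PAI-1 levels, determined by ELISA, served as the endpoint in human foreskin fibroblast cultures exposed to compound for 24 h, with DMSO as baseline.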

[17] = read-out: Intercellular Adhesion Molecule 1 (ICAM1), ICAM1 (gene 3383); assay: BSK_KF3CT_ICAM1: BioMAP Diversity Plus: KF3CT Assay for Intercellular Adhesion Molecule 1 (ICAM1) Biomarker Activity (AID 2283067); conditions: primary human keratinocytes with fibroblasts; actives raise or lower the signal
Method in brief: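 Bidirectional curve fitting against a DMSO baseline was applied to ICAM-1 ELISA signal from primary human skin co-cultures harvested 24 h after treatment, with SRB staining of parallel wells for overt cytotoxicity.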

[18] = read-out: Interferon-gamma inducible Protein 10 (IP10), CXCL10 (gene 3627); assay: BSK_KF3CT_IP10: BioMAP Diversity Plus: KF3CT Assay for Interferon-gamma inducible Protein 10 (IP10) Biomarker Activity (AID 2283068); conditions: primary human keratinocytes with fibroblasts; actives raise or lower the signal
Method in brief: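 Signal is secreted/surface IP-10 by ELISA in a human primary skin co-culture of keratinocytes and foreskin fibroblasts, taken 24 h post-dosing; DMSO served as negative control.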

[19] = BSK_KF3CT_SRB: Viability Assessment in the BioMAP Diversity Plus: KF3CT Assay (AID 2283069); conditions: primary human keratinocytes with fibroblasts;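 also: total protein by sulforhodamine B staining as a cytotoxicity measure; fitted for both signal gain and loss against DMSO baseline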
Method in brief: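 Human keratinocyte and foreskin fibroblast co-culture exposed to chemical for 24 h. Total protein measured in parallel cultures by 0.1% sulforhodamine B staining after 10% TCA fixation, read at 560 nm; bidirectional fit relative to DMSO.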

[20] = read-out: Collagen III, COL3A1 (gene 1281); assay: BSK_hDFCGF_CollagenIII: BioMAP Diversity Plus: hDFCGF Assay for Collagen III Biomarker Activity (AID 2283056); conditions: primary human foreskin fibroblasts; actives raise or lower the signal
Method in brief: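 Response relative to DMSO, fitted in both directions, reflects ELISA-measured collagen III in human primary skin fibroblasts 24 h after compound addition.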

Measured: AC50

CC1(C)[C@H](C=C(Cl)Cl)[C@H]1C(=O)OCc1cccc(Oc2ccccc2)c1
not listed: [20]
inactive: all other assays above

CCCO[Si](OCCC)(OCCC)OCCC
active: [9] 31.1 µM and 25.8 µM
not listed: [16] | [20]
inactive: all other assays above

CC/C(=C(\c1ccccc1)c1ccc(OCCN(C)C)cc1)c1ccccc1
active: [1] 27.2 µM and 16.9 µM | [2] 4.85 µM | [3] 13.7 µM | [4] 8.93 µM and 7.96 µM | [5] 25.9 µM and 14.2 µM | [6] 29 µM and 16.1 µM | [20] 9.76 µM and 7.96 µM | [8] 9.19 µM and 7.91 µM | [9] 5.05 µM and 314 nM | [10] 7.77 µM and 7.23 µM | [11] 6.75 µM and 6.55 µM | [12] 8.65 µM and 11.5 µM | [13] 9.37 µM and 11 µM | [14] 10.1 µM and 11.1 µM | [15] 9.88 µM and 9.9 µM | [17] 9.03 µM and 8.65 µM | [18] 10.1 µM and 7.37 µM | [19] 6.49 µM and 9.44 µM
inactive: [2] | [3] | [7]

O=C1OC2(c3ccc(O)cc3Oc3cc(O)ccc32)c2ccccc21
active: [9] 20 µM
not listed: [16] | [20]
inactive: all other assays above

C=C(F)C(=O)OC(C(F)(F)F)C(F)(F)F
inactive: [1] | [2] | [3] | [4] | [5] | [6] | [7] | [8] | [9] | [10] | [11] | [12] | [13] | [14] | [15] | [17] | [18] | [19]
active: [11] 38.2 µM

From PubChem BioAssay (EPA / NIEHS)
